Screening data deposited in PubChem by The Scripps Research Institute Molecular Screening Center.
Only some compounds are listed: those with a hit (about 3.4% of all), similar ones and a draw of the others.
FBW7 activator: activators of human E3 ligase FBW7. Q969H0. AlphaScreen FBW7–phospho-cyclin E peptide binding, activator screen. normalized activity (activation), % at 26.1 µM. actives 0.13% (n = 650,000). AID 1259310; in the data active means normalized activity above about 1.9%;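 further: purified mutant Fbw7 with reduced substrate affinity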
Target sequence (Q969H0 whole entry, looked up): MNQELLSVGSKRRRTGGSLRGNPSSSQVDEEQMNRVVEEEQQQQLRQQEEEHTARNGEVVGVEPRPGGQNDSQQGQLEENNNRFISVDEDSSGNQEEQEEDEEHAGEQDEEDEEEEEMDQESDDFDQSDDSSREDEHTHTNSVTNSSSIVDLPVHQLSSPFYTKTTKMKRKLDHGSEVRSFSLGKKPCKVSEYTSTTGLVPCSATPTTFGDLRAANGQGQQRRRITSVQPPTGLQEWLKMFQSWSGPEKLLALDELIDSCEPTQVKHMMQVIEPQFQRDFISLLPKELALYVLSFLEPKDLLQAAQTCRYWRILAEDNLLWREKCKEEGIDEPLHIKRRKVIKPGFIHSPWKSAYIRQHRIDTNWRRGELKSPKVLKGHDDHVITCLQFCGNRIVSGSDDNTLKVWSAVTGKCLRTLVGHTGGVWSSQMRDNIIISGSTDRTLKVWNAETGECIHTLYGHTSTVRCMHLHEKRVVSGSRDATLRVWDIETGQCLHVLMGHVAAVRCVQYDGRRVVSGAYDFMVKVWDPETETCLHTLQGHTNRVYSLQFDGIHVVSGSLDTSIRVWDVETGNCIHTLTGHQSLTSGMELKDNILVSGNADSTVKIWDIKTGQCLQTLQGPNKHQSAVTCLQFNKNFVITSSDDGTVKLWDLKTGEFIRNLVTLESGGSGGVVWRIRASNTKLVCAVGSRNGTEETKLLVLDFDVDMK
GPR151 ag: activators of human GPR151; PathHunter beta-arrestin GPR151 cells, luminescence; activation, % at 11.2 µM; actives 1% (n = 650,000); in the data active means activation above about 4.9%;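 further: 0% = median of compound wells and 100% = cells with positive control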
TEAD-YAP inh: TEAD-YAP interaction inhibition. HEK-TIYL cells, TEAD-Gal4/YAP UAS-luciferase luminescence. actives 1.4% (n = 640,000). AID 1259422. inhibition, % at 9.12 µM; in the data active means inhibition above about 32%;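 further: 0% = median of test compound wells and 100% = reference inhibitor wells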
MITF primary: blocks human microphthalmia-associated transcription factor | O75030 | AlphaScreen MITF homodimerization, bead proximity signal | inhibition, % at 2.6 µM | actives 0.91% (n = 650,000); in the data active means inhibition above about 50%;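 further: 0% = vehicle wells with protein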
GPR151 confirm: confirmation of human GPR151 activators; shares compounds with GPR151 ag; GPR151 PathHunter beta-arrestin cells, luminescence, 90 min; % of EA-reagent control over plate median; activation, % at 11.2 µM; 6,700 tested, under 10 active; AID 1508609;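 active means mean percent activation across replicates above the confirmation screen cutoff of 4.91%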
GPR119 counter: activates human GPR119 in a GPR151 counter-screen. actives 0.3% (n = 6,700). AID 1508611. shares compounds with GPR151 ag. activation, % at 11.2 µM. GPR119 PathHunter beta-arrestin cells, luminescence, 90 min; 0 = compound-well median, 100 = enzyme-acceptor control;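 active means mean percent activation in the counterscreen above 29.09%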;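 further: counterscreen on off-target GPR119 to flag nonselective hits from the GPR151 activator screen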
An asterisk follows results filed as active; . = not tested or not shown.

SMILES	FBW7 activator	GPR151 ag	TEAD-YAP inh	MITF primary	GPR151 confirm	GPR119 counter
CCOC(=O)c1c(C2COc3ccccc3O2)csc1NC(=O)c1ccc(OC)c(OC)c1 (centres undefined)	0	0	7	-13	.	.
Cc1nn(CC(=O)OCC(=O)NC(=O)c2ccc(OC(F)F)cc2)c(C)c1[N+](=O)[O-]	0	6.6*	0	-11	1	5
C(/C=C/c1ccccc1)=N/N1CCN(c2ccccc2)CC1	0	4.9*	-19	16	-2	-10
O=C(Cc1cccc2ccccc12)Nc1nnc(-c2ccc(Cl)s2)o1	0	5.1*	-3	-6	1	8
C/C(=N\Nc1ccc(C(F)(F)F)cn1)c1ccncc1	0	6.4*	-28	-5	0	-8
CC(O)CNc1nc2ccccc2n1CC(=O)N1CCc2ccccc21 (centres undefined)	0	10.0*	6	0	-1	9
O=C(NC1=Nc2cccc3cccc1c23)c1ccc([N+](=O)[O-])cc1	0	5.5*	2	7	0	-12
Cc1nc(N/N=C\c2c[nH]c3ccccc23)sc1C	-1	-1	-3	-3	.	.
COc1ccc(-c2ccc(/C=N/N3C(=O)C4C5C=CC(C6CC56)C4C3=O)o2)c([N+](=O)[O-])c1 (centres undefined)	0	5.0*	8	10	3	0
CC(=O)NCCNC(=O)c1ccc(-c2ccccc2)nc1NCCc1ccccn1	0	5.1*	12	-10	0	-3
O=c1[nH]c2sc3c(c2c(=O)n1-c1ccccc1)CCCC3	0	0	6	3	.	.
CC(NC(=O)CCc1nnc(-c2ccc3c(c2)OCO3)o1)c1cccc2ccccc12 (centres undefined)	0	1	-7	3	.	.
Cc1ccc2c(c1)cc(CN(Cc1ccco1)C(=O)N(C)C)c1nnnn12	0	0	4	4	.	.
CCC(=O)NCCc1c[nH]c2ccc(OC)cc12	0	-1	6	9	.	.
CCCc1cc(C(=O)Nc2sc(C)c(CC)c2C(N)=O)cs1	1	9.1*	-28	23	0	5
c1coc(CNc2nc3ccccc3n2CCN2CCOCC2)c1	0	9.8*	-19	-11	0	19
CC(=O)C1=C(C)NC(SCC(=O)c2ccc(C)c(C)c2)=C(C#N)C1c1cccnc1 (centres undefined)	0	0	-2	-6	.	.
O=C(NCCC1=CCCCC1)c1ccc2c(c1)NC(=O)c1ccccc1S2(=O)=O	0	0	7	3	.	.
NC(=O)C1CCN(C(=O)Cc2ccc(Cl)cc2Cl)CC1	0	1	-8	-1	.	.
CCCC(=O)Nc1sc(C)c(CC)c1C(=O)OCC	0	13*	8	-4	0	-8
COC(=O)C(NC(=O)c1cccs1)C12CC3CC(CC(C3)C1)C2 (centres undefined)	0	5.1*	-4	3	0	-7
[Zn+2].c1ccc2c(c1)-c1nc-2nc2[n-]c(nc3nc(nc4[n-]c(n1)c1ccccc41)-c1ccccc1-3)c1ccccc21	1	11*	9	2	0	-3
Cc1nn(C)c(C)c1-c1cncc(C(=O)NC2CCN(Cc3ccccc3)CC2)c1	0	5.5*	2	-7	1	-2
CCC(=O)Nc1ccc(C(=O)CSc2nc(C)c(CC)c(=O)[nH]2)cc1OC	0	1	-8	10	.	.
CC(C)(C)C(=O)NCCc1nc(-c2ccncc2)n[nH]1	0	2	1	8	.	.
SMILES	FBW7 activator	GPR151 ag	TEAD-YAP inh	MITF primary	GPR151 confirm	GPR119 counter
CC1Cc2ccccc2N1S(=O)(=O)c1ccc2c(c1)c(=O)n(C)c(=O)n2C (centres undefined)	0	0	11	2	.	.
O=C(Nc1cccc(C(F)(F)F)c1)Nc1nnc(N2CCCCCC2)s1	0	5.2*	-3	6	-1	-4
COCCN1Cc2cc3cc(C)ccc3nc2OCC1=O	0	7.2*	-2	14	1	-4
CC(C)C(=O)Nc1ccc(S(=O)(=O)NCC2(c3ccccc3)CCOCC2)cc1	0	5.2*	-7	0	0	-5
O=C(COc1ccc2ccccc2c1)Nc1ncn[nH]1	-1	1	-22	4	.	.
COc1ccc(CN(C(=O)c2cccs2)C2CCS(=O)(=O)C2)cc1 (centres undefined)	0	0	0	14	.	.
COc1ccc(N/C=C(/C#N)c2nc(-c3ccccc3)cs2)cc1	0	10.0*	-3	4	-1	-14
Cc1ccccc1Oc1ccc(S(=O)(=O)N2CCCC2)cc1[N+](=O)[O-]	0	-2	-3	8	.	.
Cn1scc(-c2ccc(Cl)cc2)c1=N	0	-1	-12	2	.	.
O=C(NCCc1ccccc1)C(F)(F)C(F)F	0	19*	0	6	0	1
COc1ccc(OC)c(NC(=O)c2ccc(C)cc2)c1	0	0	-9	-2	.	.
O=C(N/N=C1\CCc2ccccc21)c1ccc(Cl)cc1	0	-1	-46	4	.	.
CC(=O)c1cccc(NC(=O)N2CCN(c3nc4ccccc4n3C)CC2)c1	0	1	4	-9	.	.
CCOc1ccc(C(=O)Nc2ccc3oc(-c4ccccc4)nc3c2)cc1[N+](=O)[O-]	1	0	-3	14	.	.
CCOC(=O)c1c(C)[nH]c(C)c1C(=O)CSc1nc2ccccc2o1	0	0	-2	-3	.	.
CCOC(=O)C1=C(C)N(C)C(SC)=NC1c1ccco1 (centres undefined)	0	6.4*	-2	9	1	5
CCN1CCN(C(CC(C)C)c2nnnn2Cc2ccc3c(c2)OCO3)CC1 (centres undefined)	0	5.3*	-3	3	1	6
Nc1ccc(NS(=O)(=O)c2ccc3c(c2)OCCCO3)cc1	0	6.5*	0	18	-1	0
O=C(O)CN1C(=O)c2cccc3c(Cl)cc(Br)c1c23	0	0	1	2	.	.
COC(=O)C1C(=O)C2=C(CC1C)NC(=O)CC2c1cc(OC)c(O)c([N+](=O)[O-])c1 (centres undefined)	0	0	-4	-8	.	.
COc1ccc(-c2noc(N3CCCC(C(=O)Nc4ccccc4OC)C3)n2)cc1 (centres undefined)	0	10*	-7	0	0	-1
Cc1ccc(C(=O)Nc2ccc(F)cc2)cc1S(=O)(=O)N1CCCCCC1	0	0	-17	-1	.	.
CCOc1ccc(-c2csc(/C(C#N)=C/c3ccccc3OCC)n2)cc1	0	6.2*	-6	7	5	13
CCCCOC(=O)c1ccc(NC(=O)c2ccc(C3CCCCC3)cc2)cc1	0	7.2*	33*	0	0	1
O=C(CCNC(=O)c1ccccc1)NNC(=O)Cn1nnc(-c2ccccc2)n1	0	1	1	-5	.	.
